# In PubChem BioAssay (NCI):
# This is part of a sample that, as a whole, favours compounds with a hit. Of some 79,000 tested, about 15% had one in any assay. Values without a mark were called inactive. Calls of active or inactive are those of the source. Cut-off read from the data, not from the text of the source: active = growth inhibition above about 70%; inactive = the rest.
# Assay: NCI Yeast Anticancer Drug Screen. Data for the sgs1 strain (AID 173);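 note: 0% = growth of vehicle-only control cultures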
# Settings: S. cerevisiae sgs1 mutant, stronger effect = higher value
# Procedure: Growth inhibition of yeast strains with defined genetic alterations is measured as a screen for potential anti-cancer activity. Selected strains with alterations in DNA damage repair or cell cycle control were exposed to compounds and growth inhibition was measured relative to vehicle treated controls. The strain used in this assay is sgs1
Compound,growth inhibition (at 1.2 µM),growth inhibition (at 3.7 µM),growth inhibition (at 11.0 µM),growth inhibition (at 33.0 µM),growth inhibition (at 100.0 µM)
O=[N+]([O-])C(=C(NCc1ccccc1)NCc1ccccc1)C(Cl)=C(Cl)Cl,1%,7%,15%,39%,83% (active)
CC1C=CN(N(C)C)C2=C1C(=O)c1cnccc1C2=O (stereo not given),41%,46%,65%,93% (active),96% (active)
CCc1nc2ccc(N=Nc3c(O)ccc4ccccc34)cc2[nH]1,1%,17%,24%,57%,95% (active)
C#CC1=CC(=O)C(OC)=CC1=O,11%,34%,98% (active),100% (active),99% (active)
Cc1ccc2c(/C=C/c3ccc(N(C)C)cc3)ccnc2c1C,-26%,-51%,-4%,82% (active),87% (active)
c1ccc(N/N=C2\CC(c3ccccc3)Oc3ccccc32)cc1 (stereo not given),-1%,0%,5%,18%,24%
COc1ccc2cc(CN3CCC(C4CCN(Cc5ccc6cc(OC)ccc6c5)CC4)CC3)ccc2c1,14%,8%,12%,3%,98% (active)
Cc1ccc(C(C)C)c(C(=C2C=CC(=[N+](C)C)C=C2)c2c(C(C)C)ccc(C)c2O)c1O,0%,14%,97% (active),94% (active),82% (active)
